For experiment [1], the target named is Glucocorticoid receptor (Homo sapiens) (UniProt P04150). As to the kind of experiment: qHTS assay for small molecule agonists of glucocorticoid receptor signaling (AID 588532; active means well fitted curve in the direction sought with a large enough effect in the signal ratio, with a control signal flat; the % refers to the signal ratio;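 further: 100% = dexamethasone at 0.1 µM and 0% = DMSO only wells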). The conditions noted are these: HeLa MMTV-bla, beta-lactamase ratio, agonist, 18 h; stronger effect = higher value; percent of dexamethasone control, DMSO zero. The essentials: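 Cells were plated and rested 3-5 h at 37 C, compounds were added in titration and incubated 18 h, then CCF4 substrate was loaded for 2 h at RT before reading blue/green fluorescence. EC50 came from Hill-equation fitting.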

Experiment [2] has the same target. As to the kind of experiment: qHTS assay for small molecule antagonists of glucocorticoid receptor signaling (AID 588533; active means well fitted inhibition curve with a large enough effect in the signal ratio, with a control signal flat, not every such curve was filed as active; the % refers to the signal ratio; further: on the % scale 0 is the no-effect control and ±100 the full control effect). The following applies: HeLa MMTV-bla, GRE beta-lactamase ratio, antagonist mode, 18 h; series mostly up to 76.8 µM. The essentials: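 Antagonist-mode qHTS: compound titrations added to GRE-bla HeLa cells, then dexamethasone 2 nM final; 18 h, 37 C. CCF4 FRET fluorescence normalized to dexamethasone and DMSO; IC50 from Hill fit.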
(In general: In qHTS, concentration-response curves come from the screen itself.)

A short description of experiment [3]: qHTS assay for small molecule antagonists of peroxisome proliferator-activated receptor delta signaling (AID 588535).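 Further: cells co-treated with a PPAR-delta agonist as stimulator during compound exposure.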 The conditions noted are these: HEK293T PPARd-UAS-bla, beta-lactamase FRET ratio, 18 h; 460 nm channel. An outline of the steps:
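Beta-lactamase reporter read-out (405 nm excitation, 460/530 nm emission) after CCF4 loading for 2 hrs at RT. HEK293T PPAR-delta-UAS-bla cells, 2% charcoal/dextran FBS, compounds for 18 hrs at 37 C. Hill fit gave IC50 and efficacy.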

The target of experiment [4] is Peroxisome proliferator-activated receptor gamma (Homo sapiens) (UniProt P37231). As to the kind of experiment: qHTS assay for small molecule agonists of peroxisome proliferator-activated receptor gamma signaling (AID 588536; active means well fitted curve in the direction sought with a large enough effect in the signal ratio, with a control signal flat, not every such curve was filed as active; the % refers to the signal ratio). The following applies: HEK293 PPARg-UAS-bla, beta-lactamase ratio, 16 h, percent of rosiglitazone response, DMSO as zero; series mostly up to 76.7 µM. The essentials: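 Beta-lactamase reporter read-out: CCF4 fluorescence (ex 405, em 460/530 nm) after 2 h at RT. HEK293 GeneBLAzer cells were treated for 16 h at 37 C. Hill fits gave EC50 and efficacy versus 2 uM rosiglitazone (100%) and DMSO (0%).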

The target in experiment [5] is Vitamin D3 receptor (Homo sapiens) (UniProt P11473). As to the kind of experiment: qHTS assay for small molecule antagonists of vitamin D receptor signaling (AID 588541).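 Further: receptor activated by calcitriol during compound treatment; on the % scale 0 is the no-effect control and ±100 the full control effect.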 The following applies: HEK293T VDR-UAS-bla, beta-lactamase ratio, antagonist mode; series mostly up to 76.7 µM. The essentials:
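VDR-UAS-bla HEK293T cells in 2% charcoal-stripped FBS were stimulated with 1-alpha,25-dihydroxyvitamin D3 (3 nM final) plus compound for 16 h at 37 C. The beta-lactamase CCF4 readout was normalized to 50 nM agonist and DMSO, and Hill fits gave IC50.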

The target is the same in experiment [6]. As to the kind of experiment: qHTS assay for small molecule agonists of vitamin D receptor signaling (AID 588543).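 Further: 0% = DMSO basal and 100% = reference agonist control.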 The following applies: HEK293T VDR-UAS-bla, beta-lactamase ratio, 16 h; series mostly up to 76.8 µM. An outline of the steps:
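Measured: β-lactamase reporter activity (CCF4, 405 nm excitation, 460/530 nm emission) in HEK293T VDR-UAS-bla cells after 16 h compound exposure at 37 °C. Normalization against 50 nM 1α,25-dihydroxyvitamin D3 and DMSO; Hill-fit EC50.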

The nature of experiment [7]: qHTS assay for small molecule agonists of retinoid X receptor alpha signaling (AID 588544).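 On activation: 0% = DMSO basal wells and 100% = reference agonist.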 The following applies: HEK293T RXRa-UAS-bla, beta-lactamase reporter, 18 h; 530 nm emission.
For experiment [8], the target named is Retinoic acid receptor RXR-alpha (Homo sapiens) (UniProt P19793). The description is as above. The following applies: HEK293T RXRa-UAS-bla, beta-lactamase reporter, 18 h; series mostly up to 76.7 µM.
The target of experiment [9] is Thyroid hormone receptor beta (Homo sapiens) (UniProt P10828). As to the kind of experiment: qHTS assay for small molecule agonists of thyroid hormone receptor beta signaling (AID 588545).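 Further: 0% = DMSO only and 100% = 10 nM T3.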 The following applies: TR-UAS-bla GripTite HEK 293, beta-lactamase ratio, agonist mode, 18 h, percent of T3 response, DMSO as zero; series mostly up to 76.7 µM. An outline of the steps: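 Compounds were tested as agonists in TR-UAS-bla-GripTite HEK 293 cells. After 18 hrs at 37 C, CCF4 substrate was added and fluorescence read after 2 hrs at room temperature.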

Experiment [10] can be described thus: qHTS assay for small molecule antagonists of retinoid X receptor alpha signaling (AID 588546; active means well fitted inhibition curve with a large enough effect in the signal ratio, with a control signal flat, not every such curve was filed as active; the % refers to the signal ratio;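 further: cells stimulated with 9-cis-retinoic acid as agonist; on the % scale 0 is the no-effect control and ±100 the full control effect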). The conditions noted are these: HEK293T RXRa-UAS-bla, beta-lactamase ratio, antagonist mode; measured here: W530 green channel, cytotoxicity proxy. An outline of the steps:
(§1)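 Beta-lactamase reporter inhibition, read as CCF4 fluorescence ratio (ex 405, em 460/530 nm) after 2 h at RT. HEK293T UAS-bla cells, 2500/well, were stimulated with 9-cis-RA at 500 or 100 nM final alongside test compound for 18 h at 37 C.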

The target in experiment [11] is Retinoic acid receptor RXR-alpha (Homo sapiens) (UniProt P19793). The description is as above. The following applies: HEK293T RXRa-UAS-bla, beta-lactamase ratio, antagonist mode. The essentials:
as §1

The target in experiment [12] is Thyroid hormone receptor beta (Homo sapiens) (UniProt P10828). As to the kind of experiment: qHTS assay for small molecule antagonists of thyroid hormone receptor beta signaling (AID 588547; active means well fitted inhibition curve with a large enough effect in the signal ratio, with a control signal flat, not every such curve was filed as active; the % refers to the signal ratio;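 further: cells stimulated with 0.4 nM T3 agonist during compound exposure; on the % scale 0 is the no-effect control and ±100 the full control effect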). The following applies: TR-UAS-bla HEK293, beta-lactamase ratio, antagonist mode, 18 h. An outline of the steps: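 TR-UAS-bla GripTite HEK293 cells in 2% charcoal/dextran FBS medium; compounds 0.59 nM to 92 uM with T3 at 0.4nM final, 18 h at 37 C. Beta-lactamase read by CCF4 fluorescence (460/530 nm); Hill fits gave IC50 and efficacy.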

Experiment [13] addresses Voltage-gated inwardly rectifying potassium channel KCNH2 (Homo sapiens) (UniProt Q12809). As to the kind of experiment: qHTS Assay for Small Molecule Inhibitors of the Human hERG Channel Activity (AID 588834; active means well fitted inhibition curve with a large enough effect;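 further: top concentration of the series differs between compounds; on the % scale 0 is the no-effect control and ±100 the full control effect; lower thallium flux fluorescence means stronger hERG block; nearly all actives have a fitted effect of over 50% in size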). The conditions noted are these: U2OS BacMam hERG, FluxOR thallium flux fluorescence; series mostly up to 92.2 µM. An outline of the steps: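 Homogeneous FluxOR thallium flux assay using hERG-expressing U2OS cells (BacMam). Compound treatment about 10 minutes preceded stimulation; reduced fluorescence taken as channel block.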

Experiment [14] can be described thus: qHTS assay for small molecule activators of the nuclear factor-kappa B (NF-kB) signaling pathway (AID 651749; active means well fitted activation curve with a large enough effect in the signal ratio; the % refers to the signal ratio; further: % of control where 0% means no effect). The conditions noted are these: NF-kB-bla ME-180 cells, beta-lactamase FRET ratio, 16 h; stronger effect = higher value. The essentials: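 NF-kB-bla ME-180 cells, 2,000/well; 23 nL compound or DMSO pinned; 16 hr, 37C/5% CO2; beta-lactamase FRET read-out.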
Experiment [15] in a line: qHTS assay for small molecule agonists of the antioxidant response element (ARE) signaling pathway (AID 651741; active means well fitted activation curve with a large enough effect in the signal ratio; the % refers to the signal ratio; further: % of control where 0% means no effect). The conditions noted are these: HepG2 ARE-bla reporter, beta-lactamase FRET ratio, 16 h; series mostly up to 96 µM. An outline of the steps: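 HepG2 ARE-bla reporter cells, 2,000/well; 5 h settle at 37 C/5% CO2; compound pin transfer (23 nL, DMSO); 16 h at 37 C; LiveBLAzer B/G FRET substrate, 2 h RT; fluorescence intensity read.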

A short description of experiment [16]: qHTS assay for small molecule activators of the p53 signaling pathway (AID 651743; active means well fitted activation curve with a large enough effect in the signal ratio, not every such curve was filed as active; the % refers to the signal ratio; further: % of control where 0% means no effect). The following applies: HCT-116 p53RE-bla, beta-lactamase FRET ratio, 16 h; stronger effect = higher value. The essentials:
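Reporter: beta-lactamase driven by p53 response elements, stably integrated in HCT-116 cells. Cells seeded at 4,000/well, 5 h preincubation, compound (DMSO) 16 h at 37 C; B/G FRET substrate 2 h RT; fluorescence intensity read.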

The target of experiment [17] is Peroxisome proliferator-activated receptor gamma (Homo sapiens) (UniProt P37231). As to the kind of experiment: qHTS assay for small molecule antagonists of peroxisome proliferator-activated receptor gamma signaling (AID 588537; active means well fitted inhibition curve with a large enough effect in the signal ratio, with a control signal flat, not every such curve was filed as active; the % refers to the signal ratio;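 further: reporter cells co-stimulated with 50 nM rosiglitazone agonist during compound treatment; % of control where 0% means no effect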). The following applies: HEK293 PPARg-UAS-bla, beta-lactamase ratio, antagonist mode; series mostly up to 76.8 µM. An outline of the steps: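 Read-out: CCF4 fluorescence (ex 405, em 460/530 nm) after 2 h at RT. Cells were HEK293 carrying a UAS-bla reporter and treated 16 h at 37 C with compound plus rosiglitazone (50 nM final). Normalized to rosiglitazone and DMSO.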

Structures are written as SMILES. “And” between values parts separate entries of the source, which are not always exact repeats. Equal values may be shown once. Records with an inconclusive call do not appear. The source made the active and inactive calls. Unless noted, the call rests on the fitted dose curve.

Chain of Voltage-gated inwardly rectifying potassium channel KCNH2 (Homo sapiens) (Q12809 whole entry, looked up): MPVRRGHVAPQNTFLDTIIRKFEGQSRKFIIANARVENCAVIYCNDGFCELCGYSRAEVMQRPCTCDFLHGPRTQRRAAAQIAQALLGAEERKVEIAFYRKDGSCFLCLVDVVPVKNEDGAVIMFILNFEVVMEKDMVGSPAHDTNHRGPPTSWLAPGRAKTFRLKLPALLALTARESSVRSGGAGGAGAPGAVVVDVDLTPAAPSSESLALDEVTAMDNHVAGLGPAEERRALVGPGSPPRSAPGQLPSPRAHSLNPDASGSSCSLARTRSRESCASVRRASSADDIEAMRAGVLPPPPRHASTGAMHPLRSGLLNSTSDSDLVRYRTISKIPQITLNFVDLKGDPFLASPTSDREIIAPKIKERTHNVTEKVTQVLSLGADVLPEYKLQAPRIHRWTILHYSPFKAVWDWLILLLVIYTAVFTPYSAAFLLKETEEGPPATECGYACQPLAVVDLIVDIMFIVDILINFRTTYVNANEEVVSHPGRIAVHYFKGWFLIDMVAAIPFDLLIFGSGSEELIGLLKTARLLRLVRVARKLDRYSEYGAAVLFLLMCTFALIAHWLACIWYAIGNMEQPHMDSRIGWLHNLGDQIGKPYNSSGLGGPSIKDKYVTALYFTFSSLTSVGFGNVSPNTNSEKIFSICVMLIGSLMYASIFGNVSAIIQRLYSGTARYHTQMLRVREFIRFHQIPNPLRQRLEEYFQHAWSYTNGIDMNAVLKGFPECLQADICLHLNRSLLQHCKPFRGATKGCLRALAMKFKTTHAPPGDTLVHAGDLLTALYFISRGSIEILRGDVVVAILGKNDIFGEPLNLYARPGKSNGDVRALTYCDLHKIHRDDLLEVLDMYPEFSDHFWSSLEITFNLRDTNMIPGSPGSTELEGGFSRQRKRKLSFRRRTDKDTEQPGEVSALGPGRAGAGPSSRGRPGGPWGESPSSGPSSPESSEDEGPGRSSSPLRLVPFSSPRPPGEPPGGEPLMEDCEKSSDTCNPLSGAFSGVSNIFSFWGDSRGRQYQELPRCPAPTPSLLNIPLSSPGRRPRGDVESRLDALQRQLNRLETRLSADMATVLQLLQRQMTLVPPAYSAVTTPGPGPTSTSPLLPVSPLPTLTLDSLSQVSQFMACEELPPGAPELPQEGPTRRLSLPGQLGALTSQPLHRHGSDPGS
Chain of Vitamin D3 receptor (Homo sapiens) (P11473 whole entry, looked up): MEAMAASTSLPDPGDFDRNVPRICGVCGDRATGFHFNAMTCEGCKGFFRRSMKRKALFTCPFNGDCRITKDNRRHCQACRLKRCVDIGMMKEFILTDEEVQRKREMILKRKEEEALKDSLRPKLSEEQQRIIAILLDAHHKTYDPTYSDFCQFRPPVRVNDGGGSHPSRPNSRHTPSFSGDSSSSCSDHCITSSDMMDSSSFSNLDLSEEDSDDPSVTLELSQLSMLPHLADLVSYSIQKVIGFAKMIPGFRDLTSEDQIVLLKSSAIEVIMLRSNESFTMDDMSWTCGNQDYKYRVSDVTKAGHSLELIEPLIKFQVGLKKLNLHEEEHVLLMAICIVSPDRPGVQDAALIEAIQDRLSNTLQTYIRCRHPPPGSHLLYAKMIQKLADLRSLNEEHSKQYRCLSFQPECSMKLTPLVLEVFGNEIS
Chain of Peroxisome proliferator-activated receptor gamma (Homo sapiens) (P37231 whole entry, looked up): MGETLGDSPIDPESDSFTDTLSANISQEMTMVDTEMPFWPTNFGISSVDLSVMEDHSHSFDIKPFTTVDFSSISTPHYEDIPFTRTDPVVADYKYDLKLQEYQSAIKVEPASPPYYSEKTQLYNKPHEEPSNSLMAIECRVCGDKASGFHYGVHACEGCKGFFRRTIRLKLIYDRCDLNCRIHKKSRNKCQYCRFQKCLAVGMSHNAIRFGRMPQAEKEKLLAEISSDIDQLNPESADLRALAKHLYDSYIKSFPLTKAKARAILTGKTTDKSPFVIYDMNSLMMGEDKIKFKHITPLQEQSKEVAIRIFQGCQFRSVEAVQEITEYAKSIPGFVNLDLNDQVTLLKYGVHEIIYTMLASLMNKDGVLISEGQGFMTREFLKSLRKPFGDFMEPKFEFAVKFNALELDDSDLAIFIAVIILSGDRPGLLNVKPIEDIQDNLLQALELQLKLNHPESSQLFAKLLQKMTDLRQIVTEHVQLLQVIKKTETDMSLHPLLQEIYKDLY
Chain of Glucocorticoid receptor (Homo sapiens) (P04150 whole entry, looked up): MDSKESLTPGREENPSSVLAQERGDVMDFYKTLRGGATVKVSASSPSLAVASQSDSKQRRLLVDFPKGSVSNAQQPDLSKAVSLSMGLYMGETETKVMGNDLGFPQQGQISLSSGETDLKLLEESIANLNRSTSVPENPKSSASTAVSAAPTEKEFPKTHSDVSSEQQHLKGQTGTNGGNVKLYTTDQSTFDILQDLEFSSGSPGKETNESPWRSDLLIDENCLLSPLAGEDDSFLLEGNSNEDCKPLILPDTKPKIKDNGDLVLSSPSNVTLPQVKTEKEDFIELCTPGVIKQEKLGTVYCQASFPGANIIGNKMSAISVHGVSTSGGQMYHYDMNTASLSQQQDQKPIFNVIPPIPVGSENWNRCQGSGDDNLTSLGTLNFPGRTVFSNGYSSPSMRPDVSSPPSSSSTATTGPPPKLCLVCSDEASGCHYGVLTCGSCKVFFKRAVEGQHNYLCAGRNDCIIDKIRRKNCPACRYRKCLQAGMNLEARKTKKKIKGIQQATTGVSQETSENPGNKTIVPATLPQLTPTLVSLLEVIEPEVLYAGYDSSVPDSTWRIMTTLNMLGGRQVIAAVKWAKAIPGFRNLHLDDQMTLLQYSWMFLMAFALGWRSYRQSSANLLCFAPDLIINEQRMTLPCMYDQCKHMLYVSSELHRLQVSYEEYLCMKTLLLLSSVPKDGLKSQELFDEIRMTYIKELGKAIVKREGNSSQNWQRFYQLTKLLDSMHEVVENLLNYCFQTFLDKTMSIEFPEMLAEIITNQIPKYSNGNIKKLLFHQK
Chain of Thyroid hormone receptor beta (Homo sapiens) (P10828 whole entry, looked up): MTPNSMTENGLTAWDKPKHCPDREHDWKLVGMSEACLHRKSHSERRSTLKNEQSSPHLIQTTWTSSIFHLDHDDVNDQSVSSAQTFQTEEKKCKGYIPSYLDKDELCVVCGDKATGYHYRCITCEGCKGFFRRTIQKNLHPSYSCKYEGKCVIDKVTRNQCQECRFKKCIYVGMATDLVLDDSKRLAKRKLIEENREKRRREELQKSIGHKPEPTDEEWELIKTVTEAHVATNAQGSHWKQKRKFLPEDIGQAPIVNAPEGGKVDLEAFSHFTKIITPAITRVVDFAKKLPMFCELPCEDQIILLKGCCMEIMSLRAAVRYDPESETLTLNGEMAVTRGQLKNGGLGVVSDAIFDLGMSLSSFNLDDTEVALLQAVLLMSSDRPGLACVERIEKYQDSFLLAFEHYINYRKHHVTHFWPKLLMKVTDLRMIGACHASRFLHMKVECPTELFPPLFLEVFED
Chain of Retinoic acid receptor RXR-alpha (Homo sapiens) (P19793 whole entry, looked up): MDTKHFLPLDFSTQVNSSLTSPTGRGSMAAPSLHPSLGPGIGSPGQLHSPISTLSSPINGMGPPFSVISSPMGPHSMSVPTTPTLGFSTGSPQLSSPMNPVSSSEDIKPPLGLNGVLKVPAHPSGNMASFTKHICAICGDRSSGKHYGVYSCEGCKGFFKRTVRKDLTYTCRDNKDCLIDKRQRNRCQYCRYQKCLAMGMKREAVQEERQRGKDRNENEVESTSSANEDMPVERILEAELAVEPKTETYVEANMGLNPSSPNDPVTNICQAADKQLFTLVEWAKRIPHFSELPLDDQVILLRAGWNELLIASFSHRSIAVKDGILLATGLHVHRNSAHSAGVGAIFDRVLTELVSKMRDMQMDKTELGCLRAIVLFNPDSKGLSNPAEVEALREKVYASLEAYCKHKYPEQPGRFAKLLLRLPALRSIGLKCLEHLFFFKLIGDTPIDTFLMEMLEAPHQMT

As for `Nc1cccc(O)c1`, the activation in [1] was -1.32% (inactive); in [14] it was -1.16% (inactive). Further, the outcome in [2], in experiment [4], in experiment [5], in [6], in experiment [8] and in experiment [9] was inactive. Besides, the max response is 11.9% in [3], -4.39% in experiment [7], 6.84% in experiment [10] and 1.85% (inactive) in experiment [11]. Moreover, the activity change % (negative = inhibition) in experiment [12] was -7.53% (inactive). In addition, the Potency entry in [13] was “inactive”.

`CCCCC(CC)COC(=O)CCCCC(=O)OCC(CC)CCCC` (configuration not stated): the activation in [1] is 0.342% (inactive) and 3.17% (inactive); in [16], -0.514% (inactive) and -0.3% (inactive); in experiment [14] it was 0.278% (inactive) and -0.188% (inactive). In addition, the outcome in [2], in experiment [4], in experiment [5], in experiment [6] and in [9] was inactive. Besides, the max response in [3] is -4.31% and 35.2%; in experiment [7], -13% and -12.5%; in experiment [10], -3.16% and -14.9%; in experiment [11], 12% (inactive) and 4.32% (inactive). The Potency entry in experiment [13] and in experiment [15] was “inactive” throughout.

As for `CC(C)(O)CCC(C)(C)O`, the activation in [1] is -3.83% (inactive); in experiment [16], -3.36% (inactive). Moreover, the result in experiment [2], in experiment [4], in experiment [17], in experiment [5], in [8] and in [9] was inactive. The max response is -8.68% in [7], -5.49% in experiment [10] and 1.42% (inactive) in [11]. The activity change % (negative = inhibition) in [12] was 4.09% (inactive). Besides, the Potency result in experiment [13] was “inactive”.

Take `CN(C)CCCCl`: the activation in experiment [1] was 13.4% (inactive); in experiment [16], -1.08% (inactive); in [14], 0.444% (inactive). For the same compound, the outcome in experiment [2], in experiment [5], in experiment [6], in [8] and in [9] was inactive. Besides, the values for the max response in experiment [7], in [10] and in experiment [11] were -11.7%, -4.19% and -2.2% (inactive), respectively. For the same compound, the activity change % (negative = inhibition) in [12] was 10.5% (inactive). Moreover, the Potency result in experiment [13] and in experiment [15] was “inactive” each time.

As to `CC/C(C)=N/O`, the activation in [1] is 3.82% (inactive); in experiment [16] it was -0.712% (inactive). The result in experiment [2], in [5], in [6], in experiment [8] and in experiment [9] was inactive. Besides, the max response in experiment [7] is -14.2%. In addition, in experiment [12], the activity change % (negative = inhibition) was 13.4% (inactive). Moreover, the Potency entry in experiment [13] was “inactive”.

For the compound `Cc1c(N)cccc1N`, the activation was -2.97% (inactive) in experiment [1] and -1.33% (inactive) in [14]. The result in experiment [2], in [5], in experiment [6], in [8] and in experiment [9] was inactive. The results for the max response in experiment [3], in experiment [7] and in experiment [10] were -12.4%, -3.37% and -4.94%, respectively. For the same compound, the activity change % (negative = inhibition) in experiment [12] was -2.96% (inactive). Besides, in experiment [13], the Potency result is “inactive”.

For `CNc1ccc([N+](=O)[O-])cc1`, the activation in experiment [1] was -3.38% (inactive); in experiment [14] it was -1.5% (inactive). Besides, the outcome in experiment [2], in experiment [4], in experiment [8] and in [9] was inactive. The max response is 3.4% in experiment [7], 8.47% in [10] and 0.864% (inactive) in experiment [11]. In addition, in [12], the activity change % (negative = inhibition) is 2.18% (inactive). Further, in [13], the Potency entry was “inactive”.

Consider `Cc1ccc2ccccc2c1[N+](=O)[O-]`, for which the activation was -8.32% (inactive) in experiment [1], 0.53% (inactive) in experiment [16] and 0.793% (inactive) in [14]. Also, the outcome in experiment [2], in [4], in [17], in experiment [5], in experiment [6] and in [8] was inactive. Besides, the max response in [7] is -7.86%; in [10], 0.642%; in experiment [11], 2.75% (inactive). Further, in experiment [12], the activity change % (negative = inhibition) is -6.91% (inactive). In experiment [13], the Potency result is “inactive”.

The record behind these values is PubChem BioAssay (NCATS).
